In the library only some 9.9% were active in any assay of this set; here they are far more common.
SW480 rereplic = DNA re-replication induction in SW480 cells; AID 624297; SW480 DNA re-replication, Hoechst DNA content imaging, 48 h; 340,000 compounds, 1.8% hits; Potency, µM (series often up to 46.1 µM), for inactives: top-dose re-replication activation, most hits filed as activators; further: potency means the concentration at half of the fitted maximal effect; % of control where 0% means no effect; nearly all actives have a fitted effect of over 55% in size
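Image-based DNA-content assay: after two days of treatment, nuclei were labelled with the DNA dye Hoechst and imaged, and hits were compounds raising the count of nuclei showing high fluorescence intensity.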
IL1B secr inh = inhibitors of inflammasome signaling (IL-1 beta secretion); THP-1 LPS/ATP IL-1B secretion, AlphaLISA, 16 h; active compounds read low; AID 743279; 360,000 compounds, 4.7% hits; activity change, % at 57.5 µM; in the data active means activity change below about -50%; inconclusive means mostly about -30% to -49%; further: on the % scale 0 is the no-effect control and ±100 the full control effect
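Secreted IL-1B measured by AlphaLISA bead assay after 16 h compound exposure of THP-1 cells; compounds (final up to 57.5 uM) added 1 h before LPS (250 ng/mL) and ATP (1.25 mM) stimulation; lower signal means less secretion.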
MCF10A rerep = DNA re-replication induction in MCF 10a cells; 350,000 compounds, 2.9% hits; Potency, µM (top dose mostly 46.1 µM), for inactives: at the top dose activity, positive = re-replication, hits mostly activators; AID 624296; MCF 10A DNA re-replication, Hoechst nuclear intensity, 48 h; further: potency means the concentration at half of the fitted maximal effect; % of control where 0% means no effect; nearly all actives have a fitted effect of over 50% in size
KB-V1 MDR tox = KB-V1 MDR subline cytotoxicity; KB-V1 MDR cells viability, CellTiter-Glo, 72 h; AID 1347076; 400,000 compounds, 3.4% hits; Potency, µM (series often up to 46.1 µM), usual class: cytotoxic; further: potency means the concentration at half of the fitted maximal effect; on the % scale 0 is the no-effect control and ±100 the full control effect; nearly all actives have a fitted effect of over 60% in size
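Compound-treated KB-V1 multidrug-resistant cells, 72 h, 37 degrees C; viability by CellTiter-Glo. Fitted qHTS curves give the values.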
KB-3-1 tox = KB-3-1 parental cell cytotoxicity; Potency, µM (top dose mostly 46.1 µM), actives largely listed as cytotoxic; KB-3-1 viability, CellTiter-Glo ATP luminescence, 72 h; AID 1347075; 400,000 compounds, 1.4% hits; further: potency means the concentration at half of the fitted maximal effect; on the % scale 0 is the no-effect control and ±100 the full control effect; nearly all actives have a fitted effect of over 60% in size
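KB-3-1 parental drug-naive adenocarcinoma cells in DMEM/10% FBS, incubated 72 h at 37 C with pin-transferred compounds across a concentration series. Viability by CellTiter-Glo luminescence; concentration-response curves fitted after normalization.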
The depositor's hits bear a star; i = inactive; u = inconclusive; x = not tested or not shown; [ ] = remark or other dose. Unless noted, the call rests on the fitted dose curve; in most records, active means well fitted curve in the direction sought with a large enough effect; inconclusive means small, poorly fitted or top-dose-only effect, or another doubt; inactive means no such curve, though single readings can be large; an effect the other way counts as inactive or inconclusive.

SMILES	SW480 rereplic	IL1B secr inh	MCF10A rerep	KB-V1 MDR tox	KB-3-1 tox
Cc1ccccc1NC(=O)CSc1nnc(COc2ccc(Cl)cc2)o1	x	x	x	i	i
CC(C)(C)NC(=O)CN1CCN(C(=O)CCl)CC1	10%	-79*	18%	i	u
CSCCC(NC(=O)c1ccccc1)C(=O)N1CCN(C(c2ccccc2)c2ccccc2)CC1 (stereo not given)	0%	i	u	u	u
O=C(O)CCCC(=O)NNc1nc(-c2ccccc2)c2cc(Cl)ccc2n1	-8%	1	2%	i	i
Cc1nn(-c2ccccc2)c(C)c1-c1nnc(C(F)(F)F)o1	-14%	13	1%	i	i
CC1(C)Cc2c(c(N3CCOCC3)nc3sc4c(NCCN)ncnc4c23)CO1	u	0	u	u	i
CCNc1nnc(SCC(=O)N2c3ccccc3NC(=O)CC2C)s1 (stereo not given)	-10%	18	-4%	i	i
O=C(NC(=S)Nc1cccc(S(=O)(=O)NC2=NCCC2)c1)c1cc(-c2ccco2)nc2ccccc12	9.2µM*	46	u	i	6.5µM*
COc1cc(-c2nc3cnccn3c2Nc2ccc(C(C)C)cc2)ccc1O	1%	-81*	1%	i	i
Cc1ccccc1C(=O)N1CCN(c2ccccn2)CC1	1%	-11	-1%	i	i
COc1ccc2nc(SCC(=O)N3CC(=O)Nc4ccccc43)c(C#N)cc2c1	5µM*	u	2.8µM*	u	2.6µM*
Cc1ccc(Cl)cc1N1CCN(C(=O)Cn2ccc3ccccc3c2=O)CC1	-3%	-66*	u	u	i
COc1ccc(Oc2nc(-c3ccccn3)nc3ccccc23)cc1	u	-93*	2%	u	u
O=C1C(Cc2ccccc2)Nc2ncnc(N3CCc4ccccc4C3)c2N1Cc1ccccc1 (stereo not given)	-9%	5	13%	i	i
Cc1noc(C)c1CSc1nnc(-c2cccnc2)n1C1CCCCC1C (stereo not given)	2%	24	5%	23µM*	i
CCC(C)N=C1Sc2nc3ccc(C)cc3cc2CN1CCOC (stereo not given)	23%	-83*	u	i	i
CCOc1cc(C)ccc1OCc1nnc(SCC(=O)c2cccc([N+](=O)[O-])c2)n1C	u	-51*	-17%	i	i
O=C(c1cccs1)N1CCc2c([nH]c3ccccc23)C1c1ccc(Cl)cc1 (stereo not given)	u	-5	u	12µM*	12µM*
CC(=O)Nc1ccc(NC(=O)c2ccc(CN3CCc4ccccc4C3)cc2)cc1	-11%	22	2%	i	i
Cc1ccc2c(=O)cc(C(=O)Nc3c(C(=O)c4ccccc4)oc4ccccc34)oc2c1C	x	x	x	i	i
COc1cccc(Oc2nc3c(c(=O)n(Cc4ccccc4Cl)c(=O)n3C)n2C)c1	x	x	x	u	i
COc1ccc(CN(C)C(=O)COC(=O)c2cc([N+](=O)[O-])ccc2N2CCCC2)c(OC)c1OC	2%	-21	13%	i	u
Nc1ncnc2c1ncn2[C@@H]1O[C@H](C(=O)N(CCC2=CCCCC2)CC2CC2)[C@@H](O)[C@H]1O	x	6	x	i	i
COC(=O)Cc1c[nH]c2cccc(OCC(O)CN(Cc3ccc([N+](=O)[O-])cc3)C(C)(C)C)c12 (stereo not given)	8%	-7	8%	5.8µM*	i
Cc1sc(N/N=C/c2ccco2)nc1-c1ccccc1	3%	-11	-5%	i	i
SMILES	SW480 rereplic	IL1B secr inh	MCF10A rerep	KB-V1 MDR tox	KB-3-1 tox
CC(=O)Nc1ccc(C(=O)OCC(=O)c2cccc([N+](=O)[O-])c2)cc1	-6%	28	-5%	i	i
N#CCc1c(C#N)c(N)nc(N2CCN(c3ccc(F)cc3)CC2)c1C#N	-3%	-27	u	12µM*	u
Cc1ccc2c(c1)c1c(c(=O)n(-c3cccc(Cl)c3)c(=O)n1CC(=O)Nc1c(C)cccc1C)n2C	x	x	x	i	i
O=C1/C(=C/c2cccs2)N=C(c2cccs2)N1Nc1ccccc1	-5%[9.22 µM]	-70*	1%	i	u
O=C(O)c1cccc(-n2nc(-c3ccc(Cl)c([N+](=O)[O-])c3)c3ccccc3c2=O)c1	-8%	-69*	1%	u	i
Cc1cc(C)cc(OCC(=O)Nc2ccc3c(c2)C(=O)c2ccccc2C3=O)c1	22%	-14	-4%	i	u
COc1cccc(-c2cc(C(=O)Nc3ccc(F)cc3)[nH]n2)c1	x	x	x	i	i
CC(=O)N1CCN(c2cc(N3CCCC3)c(F)cc2[N+](=O)[O-])CC1	u	-17	-1%	i	i
Cc1ccc2cc(CN(CCCO)S(=O)(=O)c3cccc4nsnc34)c(=O)[nH]c2c1C	-4%	31	19%	i	i
CCOc1cc(Cl)c(S(=O)(=O)n2ccnc2)cc1Cl	x	x	x	u	i
O=C(CN1C(=O)NC2(CCCC2)C1=O)NC(c1ccccc1)c1ccccc1	u	-82*	-31%	i	u
CC(=O)Oc1ccc(N(c2ccccc2)S(=O)(=O)c2ccc(C)cc2)cc1	u	-5	u	15µM*	u
Fc1cccc(Cl)c1Cn1nnc2c(NCc3ccccn3)ncnc21	0%	-59*	-2%	u	i
COc1ccc([N+](=O)[O-])cc1NC(=O)C(C)OC(=O)/C=C/c1ccco1 (stereo not given)	-105%	0	0%	u	i
NS(=O)(=O)c1ccc(CCNCc2cc(Br)ccc2OCc2ccccc2F)cc1	u	x	u	i	i
COC(=O)c1cccc(Cn2nc(C)c([N+](=O)[O-])c2C)c1	0%	14	4%	u	i
COc1cccc(C(=O)N(Cc2cccnc2)c2nc3c(OC)ccc(C)c3s2)c1OC	x	x	x	i	i
Cc1sc2ncnc(N3CCN(Cc4ccccc4)CC3)c2c1-c1ccccc1	10%	-56*	16µM*	10µM*	u
COc1ccc(O)c(C(=O)CC(=O)c2ccccc2C)c1	21µM*	29	u	u	u
COc1ccc(Cc2c(Cl)ncnc2Cl)cc1	u	-111*	u	i	i
CN(C)/C=N/c1nc2ncc(-c3ccc(Cl)cc3)c(/N=C/N(C)C)n2n1	-3%	29	1%	6.5µM*	u
CCC(C)(C)n1nnnc1C(c1cc2cccc(C)c2[nH]c1=O)N1CCCC1 (stereo not given)	15%	-16	19%	u	u
FC(F)(F)C(Oc1nc(Nc2ccc(Cl)cc2)nc(N2CCOCC2)n1)C(F)(F)F	-1%[9.22 µM]	-76*	u	i	i
Cc1cnc(CNC(=O)C2(C)CCCN2CC(C)C)cn1 (stereo not given)	x	61	x	i	i
CCCCc1ccc(NC(=O)CSc2nc(=O)n(CCN(CC)CC)c3c2CCCC3)cc1	u	-78*	26%	26µM*	u

Screening data: PubChem, National Center for Advancing Translational Sciences (NCATS)
